# Test results from PubChem BioAssay (NCATS).
# Results filed as inconclusive are left out. Values without a mark were called inactive. The source made the active and inactive calls. Unless noted, the call rests on the fitted dose curve; in most records, active means well fitted curve in the direction sought with a large enough effect; inconclusive means small, poorly fitted or top-dose-only effect, or another doubt; inactive means no such curve, though single readings can be large; an effect the other way counts as inactive or inconclusive.
# Biological target: Cytochrome P450 2C9 (Homo sapiens) (UniProt P11712)
# Assay: Cytochrome P450 family 2 subfamily C member 9 (CYP2C9) small molecule antagonists: luciferase biochemical (cell-free) qHTS assay (AID 1645842; active means well fitted curve in the direction sought with a large enough effect in the repeat runs; an effect the other way counts as inactive or inconclusive; further: nearly all actives have a fitted effect of over 55% in size)
# Settings: P450-Glo CYP2C9 enzyme assay, luciferin luminescence; series mostly up to 57.4 µM; activity change, negative = inhibition: at the top concentration
# Procedure, shortened: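 Luminescence, after 20 min with luciferin detection reagent, reflected CYP2C9 turnover during a 1 h NADPH-driven reaction at 37C. Enzyme-substrate mix contained 0.4% bovine serum albumin and was preincubated with compound 10 min at room temperature.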
# Potency means the concentration at half of the fitted maximal effect.
# Cytochrome P450 2C9 (Homo sapiens), sequence (P11712 whole entry, looked up): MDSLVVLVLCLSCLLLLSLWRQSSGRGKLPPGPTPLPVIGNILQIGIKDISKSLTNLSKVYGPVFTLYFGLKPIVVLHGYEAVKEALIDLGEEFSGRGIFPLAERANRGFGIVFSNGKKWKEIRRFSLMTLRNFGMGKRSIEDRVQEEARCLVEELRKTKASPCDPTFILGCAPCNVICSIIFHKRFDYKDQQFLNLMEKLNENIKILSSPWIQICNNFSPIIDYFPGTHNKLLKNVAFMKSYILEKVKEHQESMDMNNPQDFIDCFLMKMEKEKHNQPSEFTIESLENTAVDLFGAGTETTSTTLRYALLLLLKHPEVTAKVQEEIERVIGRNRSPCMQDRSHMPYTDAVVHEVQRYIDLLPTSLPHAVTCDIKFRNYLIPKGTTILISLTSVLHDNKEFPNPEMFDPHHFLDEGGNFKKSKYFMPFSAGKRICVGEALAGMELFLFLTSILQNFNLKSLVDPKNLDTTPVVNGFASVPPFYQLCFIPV
row,SMILES,Potency
1,Cc1ncc(-c2ccnc(Nc3ccc(S(C)(=O)=O)cc3)n2)n1C(C)C,3.79 µM (active)
2,CC(C)n1cnc2c(NCCc3ccc(O)cc3)nc(-c3csc4ccccc34)nc21,2.68 µM (active)
3,O=C(Nc1ccc(Oc2ccnc3[nH]ccc23)c(F)c1)c1cccn(-c2ccc(F)cc2)c1=O,1.9 µM (active)
4,Cn1cc(-c2ccc3ncc(Cc4ccc5ncccc5c4)n3n2)cn1,0.756 µM (active)

# Tested on: not listed separately
# Assay: Primary qHTS for inhibitors of nuclear receptor binding SET domain protein 2 (NSD2) in an isogenic RCH-ACV NSD2 p.E1099K mutant (9B) (AID 1645876); further: nearly all actives have a fitted effect of over 70% in size; on activity change, negative = viability loss: on the % scale 0 is the no-effect control and ±100 the full control effect
# Settings: RCH-ACV (leukaemia line) NSD2 E1099K (9B) viability, CellTiter-Glo, 72 h; series mostly up to 44.9 µM; activity change, negative = viability loss: at the top concentration
SMILES,"activity change, negative = viability loss [%]",Potency,outcome
Cc1noc(-c2ccc(CSCCC(=O)O)cc2)c1NC(=O)OC(C)c1ccccc1Cl (centres undefined),-8.98,–,–
COc1cc(O)c2c(c1)C1OC1C[C@H](O)[C@H](O)C(=O)C=CC[C@H](C)OC2=O (some centres undefined),–,3.72 µM (active),–
CN(C)c1ccc(C(=O)NCCCCCCC(=O)NO)cc1,–,0.525 µM (active),–
CC(=O)NC(CS)C(=O)O (centres undefined),9.92,–,–
CN1CCCN(C(=O)c2cccc(-c3ccc(C=C4C(=O)Nc5ccc(Cl)cc54)o3)c2)CC1,–,0.206 µM (active),–
Cc1ccc(O)c(C(CCN(C(C)C)C(C)C)c2ccccc2)c1 (centres undefined),–,–,inactive
Cc1ccccc1C(=O)Nc1ccc(C(=O)N2CCCC(O)c3cc(Cl)ccc32)c(C)c1 (centres undefined),–,13.3 µM (active),–
C=Cc1c(C)c2cc3nc(cc4[nH]c(cc5nc(cc1[nH]2)C(C)=C5CCC(=O)O)c(CCC(=O)OC)c4C)[C@@]1(C)C3=CC=C(C(=O)OC)[C@H]1C(=O)OC,-24.7,–,–
C=C(C)[C@@H]1CC[C@]2(C(=O)O)CC[C@]3(C)[C@H](CC[C@@H]4[C@@]5(C)CC[C@H](O)C(C)(C)[C@@H]5CC[C@]43C)[C@@H]12,-3.83,–,–
CCNC(=O)Nc1ccc(-c2nc3c(c(N4CCOC[C@H]4C)n2)CCN(C2COC2)C3)cc1,–,0.731 µM (active),–
